“And” between values parts separate entries of the source, which are not always exact repeats. Equal entries are not always repeated. The source made the active and inactive calls. The rule behind the calls is not given here. Peptide text beside a SMILES is read from it.
Note: 0% is about no effect.

In the first test the target is Nuclear receptor subfamily 1 group I member 2 (Rattus norvegicus) (UniProt Q9R1A7). Kind of test: qHTS assay for small molecule activators of the rat pregnane X receptor (rPXR) signaling pathway (AID 651751). The note with it: rPXR reporter cells, luciferase (One-Glo), 24 h.
Sequence of Nuclear receptor subfamily 1 group I member 2 (Rattus norvegicus) (Q9R1A7 whole entry, looked up): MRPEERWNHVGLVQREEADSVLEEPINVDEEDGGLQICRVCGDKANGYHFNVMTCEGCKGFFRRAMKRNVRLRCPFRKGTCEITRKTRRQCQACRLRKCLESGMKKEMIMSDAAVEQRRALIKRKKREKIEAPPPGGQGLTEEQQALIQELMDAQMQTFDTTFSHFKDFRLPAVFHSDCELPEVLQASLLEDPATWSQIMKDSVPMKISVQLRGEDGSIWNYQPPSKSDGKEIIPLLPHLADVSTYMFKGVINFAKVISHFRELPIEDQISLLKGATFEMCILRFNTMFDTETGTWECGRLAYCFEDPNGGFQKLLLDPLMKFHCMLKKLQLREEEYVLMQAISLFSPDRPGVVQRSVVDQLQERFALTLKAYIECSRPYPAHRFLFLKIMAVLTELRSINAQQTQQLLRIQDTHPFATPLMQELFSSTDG
`CC1(C)NC(=O)N(c2ccc([N+](=O)[O-])c(C(F)(F)F)c2)C1=O`: the max response was -9.05% (inactive).

Regarding `NS(=O)(=O)c1cc(C(=O)O)c(NCc2ccco2)cc1Cl`, the max response is 7.06% (inactive) and 0.0174% (inactive).

For `CCN(CC)C(=S)SSC(=S)N(CC)CC`, the max response was -4.1% (inactive).

For the molecule `CNC[C@H](O)c1ccc(O)c(O)c1`, the max response is 0.58% (inactive).

With `N[C@@H](Cc1cc(I)c(Oc2cc(I)c(O)c(I)c2)c(I)c1)C(=O)O`, the max response is 4.68% (inactive).

For the molecule `Cc1cc(O)c2c(c1)C(=O)c1cc(O)cc(O)c1C2=O`, the max response was 1.52% (inactive) and -0.614% (inactive).

As to `COc1c2occc2cc2ccc(=O)oc12`, the max response is 0.0225% (inactive) and 5.31% (inactive).

`Nc1ccc(S(N)(=O)=O)cc1`: the max response is 5.05% (inactive).

On to `Cc1ccc(C)c(OCCCC(C)(C)C(=O)O)c1`, for which the max response is -0.498% (inactive) and -3.12% (inactive).

In the case of `CS(=O)(=O)OCCCCOS(C)(=O)=O`, the max response is 1.78% (inactive) and 1.87% (inactive) and -0.923% (inactive).

For the molecule `CCCc1cc(=O)[nH]c(=S)[nH]1`, the max response was -3.12% (inactive) and -0.189% (inactive).

For the molecule `CC(=O)N1CCN(c2ccc(OC[C@H]3CO[C@](Cn4ccnc4)(c4ccc(Cl)cc4Cl)O3)cc2)CC1`, the max response was -5.89% (inactive).

Regarding `O=c1c(O)c(-c2ccc(O)cc2O)oc2cc(O)cc(O)c12`, the max response was -2.11% (inactive).

For `COC(=O)[C@H](Cc1ccccc1)NC(=O)[C@@H](N)CC(=O)O` (H-Asp-Phe-OMe), the max response was -0.463% (inactive) and 3.11% (inactive).

As for `Nc1nc(Cl)nc2c1ncn2[C@H]1C[C@H](O)[C@@H](CO)O1`, the max response was -12.9% (inactive).

Tested on in another test: not listed separately
Kind of test: qHTS assay for small molecule activators of the human pregnane X receptor (PXR) signaling pathway (AID 720659). The note with it: DPX-2 HepG2 CYP3A4-luciferase, 24 h; series mostly up to 92.3 µM. (Quantitative high-throughput screening tests each substance at several concentrations.)
For the molecule `CC1(C)NC(=O)N(c2ccc([N+](=O)[O-])c(C(F)(F)F)c2)C1=O`, the molecule was called inactive.

On to `NS(=O)(=O)c1cc(C(=O)O)c(NCc2ccco2)cc1Cl`, for which the molecule was called inactive.

Take `CNC[C@H](O)c1ccc(O)c(O)c1`: the molecule was classed as inactive.

Consider `Nc1ccc(S(N)(=O)=O)cc1`, for which the outcome was inactive.

For the molecule `CC(=O)Nc1ccc(O)cc1`, the molecule was classed as inactive.

With `CN(C)c1ccc2nc3ccc(=[N+](C)C)cc-3sc2c1`, the molecule was called inactive.

Turning to `CCCc1cc(=O)[nH]c(=S)[nH]1`, the call was inactive.

As to `CC(=O)N1CCN(c2ccc(OC[C@H]3CO[C@](Cn4ccnc4)(c4ccc(Cl)cc4Cl)O3)cc2)CC1`, the call was inactive.

The values above are taken from PubChem BioAssay (NCATS).
